Screens as filed in PubChem BioAssay.
Shown are actives, neighbours in structure and some others; about 3.9% of the full set was active somewhere.
CCHF vOTU inh – CCHFV vOTU protease inhibitors, primary screen, biochemical, Pep-AMC substrate, fluorescence; hit rate 0.55% among 370,000; inhibition, % at 11.5 µM; in the data active = inhibition above about 30%
Bead autofluor – flagged as autofluorescent in microsphere protease counterscreen. compound autofluorescence counterscreen, microsphere flow cytometry; hits give high values. fluorescence intensity (concentration not given with the values). hit rate 3.1% among 360,000; in the data active = fluorescence intensity above about 16000; inconclusive = no clear call, values can overlap the other calls
BoNT A protease – BoNT/A light chain protease inhibitors, primary screen, biochemical, flow cytometry, MLPCN library. inhibition, % at 10 µM. multiplex microsphere protease substrate cleavage. hit rate 0.17% among 360,000
SARS 3CLpro inh – SARS-CoV 3CLpro protease inhibitors, primary screen, biochemical, quenched FRET. Replicase polyprotein 1ab (Severe acute respiratory syndrome coronavirus), P0C6X7. recombinant SARS-CoV 3CLpro, quenched FRET peptide cleavage. inhibition, % at 6 µM. hit rate 0.14% among 290,000; in the data active = inhibition above about 12%
Anthrax LF prot – Bacillus anthracis LF protease inhibitors, primary screen, biochemical, multiplex microsphere, MLPCN library; multiplex microsphere protease cleavage assay; hit rate 0.12% among 360,000; inhibition, % at 10 µM; AID 588501, 2011
Target sequence (P15917 whole entry, looked up): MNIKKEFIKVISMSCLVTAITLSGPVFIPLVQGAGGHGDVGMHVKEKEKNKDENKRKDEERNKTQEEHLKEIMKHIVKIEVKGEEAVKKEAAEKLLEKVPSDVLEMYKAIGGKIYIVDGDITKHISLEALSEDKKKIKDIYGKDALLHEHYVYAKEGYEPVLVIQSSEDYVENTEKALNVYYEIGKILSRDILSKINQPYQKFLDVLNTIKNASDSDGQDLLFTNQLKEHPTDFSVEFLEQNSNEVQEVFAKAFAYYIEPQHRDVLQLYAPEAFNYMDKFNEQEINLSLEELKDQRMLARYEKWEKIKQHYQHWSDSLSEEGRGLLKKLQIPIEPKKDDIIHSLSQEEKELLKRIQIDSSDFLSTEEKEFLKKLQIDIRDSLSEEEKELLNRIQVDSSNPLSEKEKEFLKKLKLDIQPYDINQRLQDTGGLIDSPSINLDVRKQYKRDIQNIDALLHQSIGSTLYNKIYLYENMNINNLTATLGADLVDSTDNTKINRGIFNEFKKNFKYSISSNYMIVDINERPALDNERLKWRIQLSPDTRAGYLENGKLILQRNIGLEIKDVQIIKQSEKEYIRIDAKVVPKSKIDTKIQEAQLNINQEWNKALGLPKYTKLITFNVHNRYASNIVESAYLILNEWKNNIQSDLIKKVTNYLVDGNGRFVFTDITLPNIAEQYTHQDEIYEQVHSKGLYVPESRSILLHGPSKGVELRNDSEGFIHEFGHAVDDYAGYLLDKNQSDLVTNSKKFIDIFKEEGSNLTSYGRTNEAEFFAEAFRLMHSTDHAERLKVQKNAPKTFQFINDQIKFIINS
BoNT F protease – BoNT/F light chain protease inhibitors, primary screen, biochemical, flow cytometry, MLPCN library. Botulinum neurotoxin type F light chain protease (Clostridium botulinum). Multiplex microsphere protease cleavage assay. inhibition, % at 10 µM. hit rate 0.22% among 360,000. AID 588497, 2011; in the data active = inhibition above about 35%, passing the limit was not always enough; inconclusive = no clear call, values can overlap the other calls
Hits are given with their value. Rule as the data show it, unless noted: active = inhibition above about 30%; inconclusive = no clear call, values can overlap the other calls; inactive = below that.

`Cc1ccc(Oc2cc(-n3nc(C)cc3C)ncn2)cc1` gave CCHF vOTU inh inactive, Bead autofluor 22017, BoNT A protease inconclusive, SARS 3CLpro inh inactive, Anthrax LF prot inactive and BoNT F protease inactive.
`COCc1[nH]nc2c1C(c1ccnc3ccccc13)C(C#N)=C(N)O2` (centres undefined) gave CCHF vOTU inh inactive, Bead autofluor 16149, BoNT A protease inactive, SARS 3CLpro inh inactive, Anthrax LF prot inactive and BoNT F protease inactive.
Fc1ccccc1COc1cccc(/C=N/n2cnnc2)c1 was read as CCHF vOTU inh inactive, Bead autofluor 24150, BoNT A protease inactive, SARS 3CLpro inh inactive, Anthrax LF prot inactive and BoNT F protease inactive.
For CSCCC(NC(=O)OCc1ccccc1)C(=O)NC(Cc1c[nH]c2ccccc12)C(=O)O (centres undefined) the results were CCHF vOTU inh inactive.
For O=C(NCC1CCCCC1)c1ccco1 the results were CCHF vOTU inh inactive, Bead autofluor 22013, BoNT A protease inconclusive, SARS 3CLpro inh inactive, Anthrax LF prot inactive and BoNT F protease inactive.
For CC(C)(C)C(=O)Cn1nnc(-c2ccc(C(F)(F)F)cc2)n1 the results were CCHF vOTU inh inactive, Bead autofluor inactive, BoNT A protease inactive, SARS 3CLpro inh inactive, Anthrax LF prot inactive and BoNT F protease inactive.
For Cc1cc(C)cc(N(CC(=O)NC2CCC(C)CC2)S(=O)(=O)c2ccccc2)c1 (centres undefined) the results were CCHF vOTU inh inactive.
`COc1ccc(OC)c2c(C)cc(N3CCCN(C)CC3)nc12` gave CCHF vOTU inh inactive, Bead autofluor 21960, BoNT A protease inactive, SARS 3CLpro inh inactive, Anthrax LF prot inactive and BoNT F protease inactive.
For CCOC(=O)C1=C(C)NC(C)=C(C(=O)OCC)C1/C=C/c1ccccc1 the results were CCHF vOTU inh inactive, Bead autofluor 22125, BoNT A protease inactive, SARS 3CLpro inh inactive, Anthrax LF prot inactive and BoNT F protease inactive.
Screening CCOC(=O)c1cc(NC(=O)N(CC)CC)c(C)nc1C returned CCHF vOTU inh inactive, Bead autofluor 24580, BoNT A protease inactive, SARS 3CLpro inh inactive, Anthrax LF prot inactive and BoNT F protease inactive.
`COc1ccc(C(=O)C[N+]2(C)CCOCC2)cc1` gave CCHF vOTU inh inactive, Bead autofluor inactive, BoNT A protease inactive, SARS 3CLpro inh inactive, Anthrax LF prot inactive and BoNT F protease 46.
Fc1ccc(CSc2ncnc3sc4c(c23)CCCC4)cc1 was read as CCHF vOTU inh inactive, Bead autofluor 19865, BoNT A protease inactive, SARS 3CLpro inh inactive, Anthrax LF prot inactive and BoNT F protease inactive.
For CC(C)n1nnnc1C1(C)CCSCC(=O)N1Cc1cccc(C(F)(F)F)c1 (centres undefined) the results were CCHF vOTU inh inactive.
For Nc1[nH]c(C(=O)c2ccccc2)c(-c2cccc3ccccc23)c1C(=O)NCc1ccc(F)c(F)c1 the results were CCHF vOTU inh inactive.
Screening CCOc1cc(N2CCOCC2)c(OCC)cc1NC(=O)C(C)C returned CCHF vOTU inh inactive, Bead autofluor inactive, BoNT A protease inactive, SARS 3CLpro inh inactive, Anthrax LF prot inactive and BoNT F protease inactive.
For COC(=O)[C@@]12CCCCC=C1N(CCc1ccc(Cl)cc1)C(=O)[C@H]2CC(=O)NCc1ccc(C)o1 the results were CCHF vOTU inh inactive.
`COc1ccccc1C(=O)N1CCC(C(=O)c2ccc(F)cc2)CC1` gave CCHF vOTU inh inactive, Bead autofluor 19021, BoNT A protease inactive, SARS 3CLpro inh inactive, Anthrax LF prot inactive and BoNT F protease inactive.
For Cc1cc(C(=O)CSc2nnc(-c3ccncc3)n2-c2ccccc2)c(C)n1C the results were CCHF vOTU inh inactive, Bead autofluor inactive, BoNT A protease inactive, SARS 3CLpro inh inactive, Anthrax LF prot inactive and BoNT F protease inactive.
COc1ccccc1-c1nnc2sc(COc3ccccc3)nn12 was read as CCHF vOTU inh inactive, Bead autofluor 20024, BoNT A protease inactive, SARS 3CLpro inh inactive, Anthrax LF prot inactive and BoNT F protease inactive.
`O=C(NC1=N[C@@]2(C=C3CCCCC3n3c(=O)n(-c4ccccc4)c(=O)n32)CN1Cc1ccccc1)c1ccccc1` (some centres undefined) gave CCHF vOTU inh inactive.
For C[C@H](NC(=O)OCc1ccccc1)P(=O)(O)O the results were CCHF vOTU inh inactive.
For O=S(=O)(c1cccc(S(=O)(=O)N2CCCC2)c1)c1cccc(S(=O)(=O)N2CCCC2)c1 the results were CCHF vOTU inh inactive, Bead autofluor 21252, BoNT A protease inconclusive, SARS 3CLpro inh inactive, Anthrax LF prot inactive and BoNT F protease inactive.
CCC(CC)NC(=O)c1ccc2c(c1)OCCO2 was read as CCHF vOTU inh inactive, Bead autofluor 23941, BoNT A protease inactive, SARS 3CLpro inh inactive, Anthrax LF prot inactive and BoNT F protease inactive.
`COc1cccc(C(=O)NCc2ccccc2OC)c1` gave CCHF vOTU inh inactive, Bead autofluor inactive, BoNT A protease inactive, SARS 3CLpro inh inactive, Anthrax LF prot inactive and BoNT F protease inactive.
`CS(=O)(=O)N(CC(=O)O)c1ccc(Oc2ccccc2)cc1` gave CCHF vOTU inh inactive, Bead autofluor 20680, BoNT A protease inactive, SARS 3CLpro inh inactive, Anthrax LF prot inactive and BoNT F protease inactive.
For Cn1c(SCC(=O)Nc2ccc(C(=O)O)cc2)nnc1-c1ccccn1 the results were CCHF vOTU inh inactive.
`O=S(=O)(c1ccc(Cl)s1)N1CCC(c2cn3ccccc3n2)CC1` gave CCHF vOTU inh inactive.
Cc1cccc(CN2CCN(c3ncccn3)CC2)c1 was read as CCHF vOTU inh inactive, Bead autofluor inactive, BoNT A protease inactive, SARS 3CLpro inh inactive, Anthrax LF prot inactive and BoNT F protease inconclusive.
Screening CN(C)S(=O)(=O)c1c(Cl)cccc1Cl returned CCHF vOTU inh inactive, Bead autofluor 23563, BoNT A protease inactive, SARS 3CLpro inh inactive, Anthrax LF prot inactive and BoNT F protease inactive.
For CCc1c(C)nc(SCC(=O)Nc2c(C)n(C)n(-c3ccccc3)c2=O)[nH]c1=O the results were CCHF vOTU inh inactive, Bead autofluor 21804, BoNT A protease inactive, SARS 3CLpro inh inactive, Anthrax LF prot inactive and BoNT F protease inactive.
Screening S=C(c1ccc(-c2ccc(Cl)cc2)o1)N1CCCCC1 returned CCHF vOTU inh inactive, Bead autofluor inactive, BoNT A protease inactive, SARS 3CLpro inh inactive, Anthrax LF prot inactive and BoNT F protease inactive.
